Measurements taken from PubChem BioAssay (NCATS).
Records with an inconclusive call do not appear. Entries that show only a call come without a potency. Unmarked numbers belong to inactive results. The source made the active and inactive calls. Calls come from the whole dose curve; as a rule, active = well fitted cell-killing curve with a large enough effect; inconclusive = small, poorly fitted or top-dose-only effect, or effect the other way; inactive = flat fitted curve, though single readings scatter.

Key:
Assay in all cases: Primary qHTS to identify gynecologic anti-cancer compounds using libraries of approved drugs and bioactive compounds (AID 1345084); note: nearly all actives have a fitted effect of over 55% in size
Conditions in all cases: Gynecologic cancer cell panel viability, ATPlite luminescence, 48 h; series mostly up to 57.5 µM
SKOV3 = tested on: SKOV3
How it was run: (§1)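 Cells, 1,000 per well, were allowed to settle for 16 h at 37 C before compound addition. Five concentrations were tested for 48 h, and viability was read by ATPlite luminescence after 15 min at room temperature.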

Tov-21-G = tested on: Tov-21-G
How it was run: as §1

Tov112D = tested on: Tov112D
How it was run: as §1
Potency is the fitted concentration of half-maximal effect.

Row | Structure (SMILES) | Potency (SKOV3) | Potency (Tov-21-G) | Potency (Tov112D) | activity change, negative = cytotoxicity (SKOV3) | activity change, negative = cytotoxicity (Tov-21-G) | activity change, negative = cytotoxicity (Tov112D)
1 | CNc1cc2[nH]c(=O)n(-c3ccc(NC(=O)NS(=O)(=O)c4ccc(Cl)s4)cc3)c(=O)c2cc1F | inactive | inactive | inactive | – | – | –
2 | COC1CC(=O)C23C(=O)NC(CC(C)C)C2C(C)C(C)=CC3/C=C(\C)CCCC1O (centres undefined) | inactive | inactive | inactive | – | – | –
3 | O=C(NCCN1CCOCC1)c1cc2c(Oc3ccc(NC(=O)C4(C(=O)Nc5ccc(F)cc5)CC4)cc3)ccnc2[nH]1 | inactive | inactive | inactive | – | – | –
4 | C/C=C/CCC1Cc2cc(O)c(CCCC)c(O)c2C(=O)O1 (centres undefined) | inactive | inactive | inactive | – | – | –
5 | CC/C(C)=C/C(=O)OC1C(OC2(C)CCC3C(C4C(C)CCC42)C3(C)C)OC(C)C(O)C1O (centres undefined) | inactive | inactive | inactive | – | – | –
6 | CCC(C)CNCC(=O)N1CCc2sccc2C1COc1cccc(C)c1 (centres undefined) | inactive | inactive | inactive | – | – | –
7 | COc1cccc(CN(C(=O)CC(C)(C)C)[C@H]2C[C@H](C(=O)N3CCNCC3)N(Cc3ccc4c(c3)OCO4)C2)c1 | inactive | inactive | inactive | – | – | –
8 | COc1cc(-c2nc(N[C@H](CO)Cc3ccccc3)ccc2C(=O)NCCOc2ccccc2)cc(OC)c1OC | inactive | inactive | inactive | – | – | –
9 | O=C(NCCCN1CCOCC1)c1cnn2c(-c3ccccc3)cc(-c3ccccc3)nc12 | inactive | inactive | inactive | – | – | –
10 | CC1OC(OC2C(O)COC(O[C@@H]3[C@@H](O)[C@@H](O)[C@H](OC4C(OC(=O)[C@]56CCC(C)(C)CC5C5=CCC7[C@@]8(C)C[C@H](O)[C@H](OC9OC(CO)C(O)C(O)C9O)[C@@](C)(CO)C8[C@H](O)C[C@@]7(C)[C@]5(C)CC6)OCC(O)C4O)O[C@H]3C)C2O)C(O)C(O)C1O (some centres undefined) | – | – | – | -8.72% [at 6.55 µM] | -21.3% [at 6.55 µM] | -9.06% [at 6.55 µM]
11 | O=C1c2ccc(Nc3ccc(F)cc3F)cc2CCc2ccc(OCC(O)CO)cc21 (centres undefined) | inactive | inactive | inactive | – | – | –
12 | COc1ccccc1N1CCN(c2ncnc3n[nH]c(Br)c23)CC1 | inactive | inactive | inactive | – | – | –
13 | C[C@@H]1O[C@@H](O[C@H]2[C@H](O[C@H]3CC[C@@]4(C)C(CC[C@]5(C)C4C=C[C@]46OC[C@@]7(CCC(C)(C)C[C@H]74)[C@@H](O[C@@H]4O[C@@H](C)[C@H](O)[C@@H](O)[C@H]4O)C[C@]65C)[C@]3(C)CO)O[C@H](CO)[C@@H](O)[C@@H]2O[C@@H]2O[C@H](CO)[C@@H](O)[C@H](O)[C@H]2O)[C@H](O)[C@H](O)[C@H]1O (some centres undefined) | – | – | – | -8.52% [at 11.6 µM] | -2.59% [at 11.6 µM] | -0.84% [at 11.6 µM]
14 | CC(=O)O[C@H]1CC[C@]2(C)[C@H]3CC[C@]4(C)Oc5oc(C)cc(=O)c5C[C@H]4[C@]3(C)CC[C@H]2C1(C)C | inactive | inactive | inactive | – | – | –
15 | COc1ccc(C[C@H]2COC(=O)[C@@H]2Cc2ccc(O[C@@H]3O[C@H](CO)[C@@H](O)[C@H](O)[C@H]3O)c(OC)c2)cc1OC | 4.47 µM (active) | inactive | inactive | – | – | –
16 | COc1cc(C(C)=O)c(OC)c2c1OC(C)(C)C=C2 | inactive | inactive | inactive | – | – | –
17 | COC(=O)/C=C/C=C/C(=O)OC1C=C2COC(=O)C2(O)C2(C)CCCC(C)(C)C12 (centres undefined) | inactive | inactive | inactive | – | – | –
18 | O=S(=O)(N[C@H]1CCCC[C@@H]1N1CCOCC1)c1ccc(Cl)cc1 | inactive | inactive | inactive | – | – | –
19 | CCOC(=O)C1=Cc2ccc(C(F)(F)C(F)(F)F)cc2N=C(N)C1 | inactive | inactive | inactive | – | – | –

Row | Structure (SMILES) | Potency (SKOV3) | Potency (Tov-21-G) | Potency (Tov112D) | activity change, negative = cytotoxicity (SKOV3) | activity change, negative = cytotoxicity (Tov-21-G) | activity change, negative = cytotoxicity (Tov112D)
20 | C=C1C(=O)OC2/C=C(\CO)CC/C=C(\C=O)C(O)C(OC(=O)C(C)CC)C12 (centres undefined) | inactive | inactive | inactive | – | – | –
21 | Cc1nc(C(=O)N2CCC[C@H]2Cc2nnc(-c3ccccc3)o2)c(-c2ccccc2F)s1 | inactive | inactive | inactive | – | – | –
22 | Cc1cc2c(cc1N1C(=O)c3cccc4c(CCCO)ccc(c34)C1=O)n(C)c(=O)n2C | inactive | inactive | inactive | – | – | –
23 | C=C[C@](C)(O)CC[C@H]1C(C)=CC(=O)[C@H]2C(C)(C)CCC[C@]12C | inactive | inactive | inactive | – | – | –
24 | Cc1cc(C(=O)Cn2cc(C#N)ccc2=O)c(C)n1Cc1ccccc1 | inactive | inactive | inactive | – | – | –
25 | COc1c(C(O)CC(C)C)ccc2c1C(=O)OCc1cc(C)cc(O)c1O2 (centres undefined) | inactive | inactive | inactive | – | – | –
26 | Cc1ccc(N2CCN(CCC3NC(=O)c4ccccc43)CC2)cc1C (centres undefined) | inactive | inactive | inactive | – | – | –
27 | Cc1nc(N2CCN(C(=O)c3ccco3)CC2)c2c3c(sc2n1)CCCC3 | inactive | inactive | inactive | – | – | –
28 | COc1cc(C(N)=O)nc(-c2ccccn2)c1O | inactive | inactive | inactive | – | – | –
29 | CNc1cccc(CCOc2ccc3c(c2)CN(CC(F)(F)F)C(=O)[C@H](CC(=O)O)C3)n1 | 1.78 µM (active) | 0.501 µM (active) | inactive | – | – | –
30 | Nc1nc2c(s1)CCN(Cc1ccc(Cl)cc1)CC2 | inactive | inactive | inactive | – | – | –
31 | CNCCCC1(c2ccccc2)OC(C)(C)c2ccccc21 (centres undefined) | inactive | inactive | inactive | – | – | –
32 | C=CC1(C)CC(O)C(C(=C)C(=O)OC)C(O)C1C(=C)CO (centres undefined) | inactive | inactive | inactive | – | – | –
33 | CC(=O)[C@H]1CC[C@H]2[C@@H]3CC=C4C[C@@H](OS(=O)(=O)O)CC[C@]4(C)[C@H]3CC[C@]12C | inactive | inactive | inactive | – | – | –
34 | Cc1c(C(=O)NCc2cccnc2)nn(-c2ccc(Cl)cc2Cl)c1-c1ccc(Cl)cc1 | inactive | inactive | inactive | – | – | –
35 | NS(=O)(=O)c1ccc(N2CCN(CC[C@@H]3OCCc4ccccc43)CC2)cc1 | inactive | inactive | inactive | – | – | –
36 | Cc1cn(CCN2CCN(c3ccccc3-c3cc(C#N)cc(C(=O)NCCCN4CCCC4)c3)CC2)c2ccccc12 | inactive | inactive | inactive | – | – | –
37 | Cc1cc(C)c(S(=O)(=O)n2cc(C)cc2C)c(C)c1 | inactive | inactive | inactive | – | – | –
38 | C[C@@H]1C[C@H]2O[C@@]3(O[C@@H]2C(C)(C)O)C(O)[C@@]2(C)C4CCC5C(C)(C)[C@@H](O[C@H]6OC[C@H](O)[C@@H](O)[C@@H]6O)CC[C@@]56C[C@@]46CC[C@]2(C)C13 (some centres undefined) | inactive | inactive | inactive | – | – | –
